Reference: PubChem BioAssay (NCATS)
Several values for one entry are separate records, joined by “and”; a condition that tells them apart may be missing. Identical values can stand only once. Records with an inconclusive call do not appear. Activity calls are given as the source filed them. Unless noted, calls follow the shape of the dose curve; as a rule, active = well fitted curve in the direction sought with a large enough effect; inconclusive = small, poorly fitted or top-dose-only effect, or another doubt; inactive = no such curve, though single readings can be large; an effect the other way counts as inactive or inconclusive.

Columns and labels:
[1] = target: Alpha-galactosidase A (Homo sapiens) (UniProt P06280); assay: Counterscreen for Glucocerebrosidase Inhibitors: qHTS Assay for Human alpha-Galactosidase at pH 4.5 (AID 992); also: 0% is about no effect
Chain of Alpha-galactosidase A (Homo sapiens) (P06280 whole entry, looked up): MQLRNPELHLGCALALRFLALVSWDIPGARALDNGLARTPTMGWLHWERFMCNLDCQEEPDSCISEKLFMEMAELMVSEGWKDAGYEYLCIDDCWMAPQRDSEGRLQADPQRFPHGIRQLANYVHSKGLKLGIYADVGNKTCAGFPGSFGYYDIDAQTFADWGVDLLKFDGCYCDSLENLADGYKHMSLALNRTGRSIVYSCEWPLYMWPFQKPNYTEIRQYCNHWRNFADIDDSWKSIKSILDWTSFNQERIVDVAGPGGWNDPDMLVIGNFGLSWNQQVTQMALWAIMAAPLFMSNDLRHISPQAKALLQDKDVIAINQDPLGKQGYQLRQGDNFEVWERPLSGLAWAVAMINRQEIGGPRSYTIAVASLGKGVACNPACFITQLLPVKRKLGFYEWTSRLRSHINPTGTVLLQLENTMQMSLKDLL
Procedure, shortened: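 Citrate buffer pH 4.5, Tween-20 0.005%. Enzyme 2 nM, substrate 80 uM, 20 min RT. Stop pH 10. Fluorescence Ex 365/Em 440. AC50 by Hill fit.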

[2] = target: alpha-glucosidase (Oryza sativa, rice) (UniProt Q653V4); assay: Counterscreen for Glucocerebrosidase Inhibitors: qHTS Assay for Rice alpha-Glucosidase at pH 5.0 (AID 997);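 also: 0% = full activity with enzyme and -100% = basal without enzyme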
Procedure, shortened: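 Endpoint fluorogenic assay at pH 5.0: compounds (0.7 nM to 77 uM) titrated against 4 nM rice enzyme and 400 uM 4-MU-alpha-glucoside for 20 min at room temperature; NaOH/glycine stop, read ex 365/em 440 nm, Hill-fitted AC50.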

[3] = target: Alpha-galactosidase (Coffea arabica) (UniProt Q42656); assay: Counterscreen for Glucocerebrosidase Inhibitors: qHTS Assay for Coffee Bean alpha-Galactosidase at pH 5.9 (AID 998);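 also: plate controls were uninhibited enzyme for no effect and no-enzyme basal signal for full effect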
Chain of Alpha-galactosidase (Coffea arabica) (Q42656 whole entry, looked up): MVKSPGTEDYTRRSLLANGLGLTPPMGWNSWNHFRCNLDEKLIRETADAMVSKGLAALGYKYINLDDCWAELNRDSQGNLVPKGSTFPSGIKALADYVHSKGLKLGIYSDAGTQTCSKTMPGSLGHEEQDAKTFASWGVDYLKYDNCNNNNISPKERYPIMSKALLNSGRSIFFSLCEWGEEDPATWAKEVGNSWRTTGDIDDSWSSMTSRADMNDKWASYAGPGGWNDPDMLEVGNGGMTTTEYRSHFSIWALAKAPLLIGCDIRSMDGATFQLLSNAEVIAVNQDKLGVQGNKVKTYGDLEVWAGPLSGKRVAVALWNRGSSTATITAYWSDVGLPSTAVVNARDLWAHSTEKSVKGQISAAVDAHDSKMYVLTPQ
Procedure, shortened: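 Fluorogenic 4-MU substrate hydrolysis, 80 uM substrate and 2 nM coffee bean alpha-galactosidase, pH 5.9 citrate buffer, 20 min at room temperature, then NaOH/glycine stop. Titration 0.7 nM–77 uM, normalized to no-enzyme and enzyme controls, AC50 via Hill equation.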

[4] = Validation of Assay for Modulators of Lamin A Splicing (AID 1459; active = well fitted curve in the direction sought with a large enough effect in the signal ratio; the % refers to the signal ratio;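 also: cells exposed to compound for two days before reading; 0% is about no effect; ratio rise marks activators and ratio drop marks inhibitors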)
Procedure, shortened: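 Readout: ratio of GFP (500-530 nm) to RFP (575-640 nm) total object intensity by 488 nm laser-scanning cytometry after 48 hrs. Cells were HeLa S3 clones carrying lamin A-EGFP minigene plus DsRed2 viability reporter; vehicle 0.5% DMSO final.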

[5] = target: DNA repair nuclease/redox regulator APEX1 (Homo sapiens) (UniProt P27695); assay: qHTS Validation Assay for Inhibitors of the Human Apurinic/apyrimidinic Endonuclease 1 (APE1) (AID 1705;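 also: TAMRA fluorescence gain over two minutes as APE1 cuts a quenched THF abasic duplex; % is scaled to controls: 0 for no effect and ±100 for the full control effect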)
Chain of DNA repair nuclease/redox regulator APEX1 (Homo sapiens) (P27695 whole entry, looked up): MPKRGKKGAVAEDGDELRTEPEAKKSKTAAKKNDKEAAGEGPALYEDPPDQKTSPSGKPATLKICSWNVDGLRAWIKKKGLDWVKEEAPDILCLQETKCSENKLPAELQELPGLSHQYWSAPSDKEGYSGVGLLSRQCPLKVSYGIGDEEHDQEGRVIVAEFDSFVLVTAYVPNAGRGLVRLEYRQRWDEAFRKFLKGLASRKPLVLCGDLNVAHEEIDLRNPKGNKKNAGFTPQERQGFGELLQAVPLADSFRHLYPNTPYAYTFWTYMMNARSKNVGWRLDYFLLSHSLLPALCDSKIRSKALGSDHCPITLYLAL
Procedure, shortened: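 Read-out: TAMRA fluorescence (525 nm ex, 598 nm em) from cleavage of a quenched THF abasic-site duplex, 50 nM final; activity taken as intensity change between third and first of three reads 60 s apart.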

[6] = Counterscreen for APE1 Inhibitors: Fluorescent Dye Displacement Validation Assay (AID 1707); also: potency is read from the fitted curve at half-maximal effect;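 as to activity change, negative = inhibition: plate controls were ThO with dsDNA and no compound for no effect and ThO without dsDNA for full effect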
Procedure, shortened: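 Signal: ThO fluorescence (ex 480 nm/em 540 nm) on binding 50 nM dsDNA; displacement by test compound reduces it. Conditions: 250 nM dye, 50 mM Tris-HCl pH7.5, 2 mM MgCl2, 50mM NaCl, 0.01% Tween-20.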

[7] = target: Endonuclease 4 (Escherichia coli (strain K12)) (UniProt P0A6C1); assay: Counterscreen for APE1 Inhibitors: qHTS Validation Assay for Inhibitors of Endonuclease IV (AID 1708); also: % is scaled to controls: 0 for no effect and ±100 for the full control effect
Procedure, shortened: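 Incision of a double-stranded 50 nM TAMRA/BHQ-2 abasic substrate was followed kinetically (525/598 nm, reads every 60 s) after 15 min enzyme–compound preincubation with 2 nM EndoIV in pH 7.5 Tris buffer with MgCl2, DTT and Tween-20; concentration-response format.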

[8] = qHTS for differential inhibitors of proliferation of Plasmodium falciparum line GB4 (AID 1816); conditions: Potency: Plasmodium falciparum GB4 proliferation inhibition;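 also: parasite growth measured after 72 h incubation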; also: potency is read from the fitted curve at half-maximal effect;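 as to activity change, negative = inhibition: 0% = vehicle DMSO and -100% = reference inhibitor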
[9] = qHTS for differential inhibitors of proliferation of Plasmodium falciparum line 3D7 (AID 1876); also: potency is read from the fitted curve at half-maximal effect
[10] = qHTS for differential inhibitors of proliferation of Plasmodium falciparum line W2 (AID 1883); conditions: Potency: Plasmodium falciparum W2 proliferation inhibition;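 also: parasites grown with compound for 72 h before lysis and staining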; also: potency is read from the fitted curve at half-maximal effect;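 as to activity change, negative = inhibition: 0% = vehicle wells and -100% = control inhibitor wells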
[11] = qHTS for differential inhibitors of proliferation of Plasmodium falciparum line HB3 (AID 1886); conditions: Potency: Plasmodium falciparum HB3 proliferation inhibition;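 also: parasites grown with compound for 72 h before SYBR Green readout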; also: potency is read from the fitted curve at half-maximal effect;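 as to activity change, negative = inhibition: plate controls were vehicle for no effect and reference inhibitor for full effect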
[12] = qHTS Assay for Modulators of Human Peripheral Myelin Protein 22 (PMP22) Expression/Activity (AID 1967; active = well fitted curve in the direction sought with a large enough effect in the signal ratio; the % refers to the signal ratio;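 also: 0% = untreated cells and 100% end not stated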)
Procedure, shortened: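 Mouse MSC80 Schwann line, Pmp22 promoter–CBG68 reporter, EF-alpha–CBR internal control. 24h compound exposure, 37 °C/5% CO2, DMEM + 10% FBS. Readout: corrected green/red luminescence ratio, normalized to untreated cells; concentration-response curves fitted and classified.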

[13] = target: Ferritin light chain (Equus caballus) (UniProt P02791); assay: qHTS Validation Assay for Identification of Novel General Anesthetics (AID 2323); also: % is scaled to controls: 0 for no effect and ±100 for the full control effect
Chain of Ferritin light chain (Equus caballus) (P02791 2-175 limits assumed): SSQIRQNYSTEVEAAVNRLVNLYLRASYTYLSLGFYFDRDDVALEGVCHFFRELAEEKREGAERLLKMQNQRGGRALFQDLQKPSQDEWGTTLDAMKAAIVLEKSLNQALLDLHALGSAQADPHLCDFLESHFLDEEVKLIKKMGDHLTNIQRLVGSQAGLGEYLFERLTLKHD
Procedure, shortened: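 10 uM horse-spleen apoferritin + 1-AMA (50% saturated, PBS); cpd pin-transferred, 10 min RT. Ex 380/Em 535 nm endpoint. Activity normalized between free 1-AMA and 1-AMA/apoferritin; 4-parameter Hill fit of concentration-response.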

[14] = qHTS Assay for Lipid Storage Modulators (AID 1519; calls by dose curve; as to activity change, negative = inhibition: % is scaled to controls: 0 for no effect and ±100 for the full control effect); conditions: Drosophila S3 cells, BODIPY lipid droplet/cell ratio, laser cytometry, cells loaded with oleic acid
Procedure, shortened: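 Cells seeded at 5,000 per well were treated with compounds over a concentration series and loaded with oleic acid (400 uM, as added). Lipid droplet fluorescence (488 nm excitation, 500-530 nm channel) was read by laser-scanning cytometry and normalized to 20 uM Triacsin C.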

[15] = qHTS for differential inhibitors of proliferation of Plasmodium falciparum line 7G8 (AID 1815);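 also: parasite growth measured after three days of incubation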; also: potency is read from the fitted curve at half-maximal effect;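 as to activity change, negative = inhibition: plate controls were vehicle wells for no effect and reference inhibitor wells for full effect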
[16] = qHTS for differential inhibitors of proliferation of Plasmodium falciparum line D10 (AID 1877);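 also: parasites grown with compound for 72 h before DNA staining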; also: potency is read from the fitted curve at half-maximal effect;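 as to activity change, negative = inhibition: plate controls were vehicle wells for no effect and reference inhibitor wells for full effect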
[17] = qHTS for differential inhibitors of proliferation of Plasmodium falciparum line Dd2 (AID 1882); conditions: Potency: Plasmodium falciparum Dd2 proliferation inhibition; also: nearly all actives have a fitted effect of over 65% in size; also: potency is read from the fitted curve at half-maximal effect;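 as to activity change, negative = inhibition: plate controls were DMSO vehicle for no effect and 0.29 µM artemisinin for full effect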
Procedure, shortened: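 SYBR Green DNA fluorescence (ex 485, em 535 nm) after overnight lysis quantifies parasite growth; compound exposure lasted 72 h at 37 C on infected red cells at 2.5% hematocrit, 0.3% parasitemia (final). Artemisinin 0.29 uM and vehicle wells define normalization.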

[18] = Cell Viability - LYMP1-002 - Assay at 24 hr (AID 993); also: potency is read from the fitted curve at half-maximal effect
Procedure, shortened: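 Acute toxicity is measured as concentration-dependent loss of cellular ATP in a human lymphoblastoid line (Coriell LYMP1-002) after 24 h treatment in complete medium. ATP is quantified by luciferase luminescence and AC50 derived by Hill modelling.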

[19] = Cell Viability - LYMP1-002 - Assay at 40 hr (AID 994); also: nearly all actives have a fitted effect of over 60% in size; also: potency is read from the fitted curve at half-maximal effect
Procedure, shortened: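 Cells are plated at 2500 per well and rested 5 hr at 37 C. Compounds are added and incubated 40 hr at 37 C. CellTiter-Glo reagent is added for 30 min at room temperature before luminescence is read.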

[20] = qHTS Assay for Identification of Small Molecule Inducers of Hypoxia Response (AID 2120; active = well fitted curve in the direction sought with a large enough effect in the signal ratio, with a control signal flat, not every such curve was filed as active; the % refers to the signal ratio; also: 0% is about no effect)
Procedure, shortened: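 Cell-based qHTS for reporter induction: hypoxia response element controlled beta-lactamase in ME-180 cells. Compounds incubated 17 h at 37 degrees C; activity from blue/green (460/530 nm) ratio, inducers ranked by AC50.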

CCCN1CCC[C@H](c2cccc(O)c2)C1
active: Potency [8] 14.1 µM | Potency [10] 11.2 µM
inactive: outcome [1] | outcome [2] | outcome [3] | outcome [4] | Potency [5] | Potency [6] | Potency [7] | Potency [9] | Potency [11] | outcome [12] | outcome [13]

NC(N)=NOCCC(N)C(=O)O (configuration not stated)
3.95% and -21.7%: max response ([14]; measured here: cell count channel max response)
inactive: outcome [1] | outcome [2] | outcome [3] | activity change, negative = inhibition ([14]; at 57.5 µM (top of the series)) 1.36% and 1.85% | Potency [5] | Potency [6] | Potency [15] | Potency [8] | Potency [9] | Potency [16] | Potency [17] | Potency [10] | Potency [11] | outcome [12] | outcome [13]
4.87% and -17.2%: max response ([14]; measured here: lipid channel max response)

COc1ccc2c(c[n+](C)c3c4cc5c(cc4ccc23)OCO5)c1OC
active: Potency [6] 14.1 µM | Potency [15] 14.1 µM | Potency [8] 14.1 µM | Potency [17] 11.2 µM | Potency [10] 12.6 µM
inactive: outcome [1] | outcome [2] | outcome [3] | Potency [5] | Potency [7] | outcome [13]

NC1CC1c1ccccc1 (configuration not stated)
active: Potency [15] 10 µM | Potency [8] 10 µM | Potency [10] 10 µM | Potency [11] 10 µM
inactive: Potency [5] | Potency [6] | Potency [7] | Potency [17]

CC[C@H](CO)Nc1nc(NCc2ccccc2)c2ncn(C(C)C)c2n1
active: Potency [15] 5.01 µM | Potency [8] 6.31 µM | Potency [9] 3.16 µM | Potency [16] 10 µM | Potency [10] 5.62 µM | Potency [11] 5.62 µM

c1cc2ccc3cccc4ccc(c1)c2c34
inactive: Potency [18] | Potency [19] | outcome [20]

C1CCC(NC2CCCCC2)CC1
inactive: Potency [18] | Potency [19] | outcome [20]

CCn1cc(C(=O)O)c(=O)c2cc3c(cc21)OCO3
inactive: outcome [3] | outcome [13]

CCN1CCc2nc(N)oc2CC1
inactive: outcome [3]

CCN(CC)CCNC(=O)c1ccc(NC(C)=O)cc1
inactive: outcome [3]

CC(C)(O)C(=O)Nc1ccc([N+](=O)[O-])c(C(F)(F)F)c1
inactive: Potency [18] | Potency [19] | outcome [20]

Nc1ccc(Cl)cc1
inactive: Potency [18] | Potency [19] | outcome [20]

CCc1c(C)[nH]c2c1C(=O)C(CN1CCOCC1)CC2 (configuration not stated)
inactive: outcome [3]

CCCCC(CC)COC(=O)c1ccccc1C(=O)OCC(CC)CCCC (configuration not stated)
inactive: Potency [18] | Potency [19] | outcome [20]

CC(C)c1ccc2c(c1)c(SC(C)(C)C)c(CC(C)(C)C(=O)O)n2Cc1ccc(Cl)cc1
inactive: outcome [3]

NCCS
inactive: outcome [3]

CS(=O)(=O)Nc1ccc([N+](=O)[O-])cc1Oc1ccccc1
inactive: outcome [3]

O=[N+]([O-])c1cc([N+](=O)[O-])c2ccccc2c1
inactive: Potency [18] | Potency [19] | outcome [20]

O=[N+]([O-])c1c(Cl)c(Cl)cc(Cl)c1Cl
inactive: Potency [18] | Potency [19] | outcome [20]

Cc1cccc(C#Cc2ccccc2)n1
inactive: outcome [3]

OCCCBr
inactive: Potency [18] | Potency [19] | outcome [20]

CC(=O)[O][Hg][c]1ccccc1
active: Potency [18] 3.98 µM | Potency [19] 3.98 µM

CC#C[C@]1(O)CC[C@H]2[C@@H]3CCC4=CC(=O)CCC4=C3[C@H](c3ccc(N(C)C)cc3)C[C@@]21C
inactive: outcome [3]

CC(C)(Sc1ccc(CCN(CCCCC2CCCCC2)C(=O)NC2CCCCC2)cc1)C(=O)O
inactive: outcome [3]

O=[N+]([O-])c1c2ccccc2cc2ccccc12
inactive: Potency [18] | Potency [19] | outcome [20]

CCCCOC(=O)c1ccccc1C(=O)OCc1ccccc1
inactive: Potency [18] | Potency [19] | outcome [20]

CCOC(=O)C1=C[C@@]2(CC)CCCN3CCc4c(n1c1ccccc41)[C@H]32
inactive: outcome [3]

C=CC(=O)NCNC(=O)C=C
inactive: Potency [18] | Potency [19] | outcome [20]
